SMILES strings stand for the structures. Where “and” joins values, the source holds several entries; their conditions need not be identical. Identical values can stand only once. Calls of active or inactive are those of the source. Entries that show only a call come without a potency. Calls follow the shape of the dose curve; as a rule, active = well fitted curve in the direction sought with a large enough effect in the repeat runs; inconclusive = weak or mixed curves; inactive = flat fitted curve, though single readings scatter.
Potency is read from the fitted curve at half-maximal effect; tags tell the direction and shape of the fitted curve or compound fluorescence and quenching.

The nature of the assay: qHTS assay to test for compound auto fluorescence at 535 nm (green) in HEK293 cell free culture (AID 720682). As to conditions: cell-free medium, green autofluorescence 485/535 nm; series mostly up to 91.3 µM. The source says: U.S. Tox21 Program National Center for Advancing Translational Sciences [NCATS] NIH Chemical Genomics Center [NCGC] U.S. Environmental Protection Agency [EPA] National Institutes of Environmental Health Sciences [NIEHS] National Toxicology Program [NTP] U.S. Food and Drug Administration [FDA] Tox21 Assay Overview: Compound auto fluorescence often interferes with screening of the compound library against various biological targets and signaling pathways. Some of these compounds may have fluorophoric properties. Such properties may interfere with the assay outputs resulting in false positives and/or negatives. To decrease such complications and ensure the compound activities are relevant in terms of biological response, the Tox21 10K compound library was screened for auto fluorescence. From the fluorophores used as reporter signals in our screening assays, the auto fluorescence equivalencies of compounds against three fluorophores have been evaluated: Triamterene, Fluorescein and Rose Bengal sodium for blue, green and red fluorescence, respectively. The fluorescence intensities were measured using Excitation/Emission wavelengths at 405/460nm, 485/535nm and 540/590nm for blue, green and red labels, respectively. This assay includes the green fluorescence data.
Tox21 Assay Protocol Summary: 5 uL of culture medium (DMEM containing 10% FBS) per well was dispensed into black wall/clear bottom 1536-well plates using a Multidrop Combi Dispenser (ThermoFisher Scientific, Waltham, MA). After 23 nL compound or DMSO vehicle was transferred into assay plate by a pintool work station (Kalypsys, San Diego, CA), fluorescence intensities in the assay plates were measured by an Envision (PerkinElmer, Shelton, CT) plate reader using three labels for measuring blue, green and red fluorescence at […] 460, 535 and 590nm respectively.
For the molecule `CCCc1cc(=O)[nH]c(=S)[nH]1`, the Potency result is “inactive”. As to `C/C=C/C=C/C(=O)O`, the Potency result is “inactive”. For `CCCCCCCCCCCC[N+](C)(C)Cc1ccccc1` the value was “inactive”; for `CS(=O)(=O)OCCCCOS(C)(=O)=O`, “inactive”; for `CCCCC1(COC(=O)CCC(=O)O)C(=O)N(c2ccccc2)N(c2ccccc2)C1=O`, “inactive”. Consider `Nc1ccc(S(N)(=O)=O)cc1`, for which the Potency entry is “inactive”. As to `CCCCC(CC)C(=O)O` (stereo not given), the Potency result is “inactive”.

In the case of `CC(=O)Nc1c(I)c(NC(C)=O)c(I)c(C(=O)O)c1I`, the Potency entry was “inactive”. For `CN(C)C(=S)SC(=S)N(C)C`, the Potency entry was “inactive”.

Turning to `CN1[C@@H]2CC(OC(=O)[C@H](CO)c3ccccc3)C[C@H]1[C@@H]1O[C@@H]12` (stereo not given in full), the Potency entry is “inactive”. The entry for `CN[C@H]1CC[C@@H](c2ccc(Cl)c(Cl)c2)c2ccccc21` is “inactive”; for `Cc1ccc(S(=O)(=O)O)cc1` it is “inactive”. The entry for `CC1(C)S[C@@H]2[C@H](NC(=O)[C@H](N)c3ccccc3)C(=O)N2[C@H]1C(=O)O` is “inactive”; for `CCCC[P+](CCCC)(CCCC)CCCC` it is “inactive”; for `O=CC(=O)c1ccccc1` it is “inactive”.

Regarding `NC(CO)(CO)CO`, the Potency result was “inactive”. For `CC(=O)CCC(=O)O` the value was “inactive”; for `COc1ccc2cc(S(=O)(=O)N[C@H](CC(=O)N[C@H](Cc3ccc(CN4[C@H](C)CCC[C@@H]4C)cc3)C(=O)N(C)C(C)C)c3ccc4c(c3)OCO4)ccc2c1`, “inactive”. The entry for `CC(O)(P(=O)(O)O)P(=O)(O)O` is “inactive”. For the molecule `COc1ccc(C(Cl)=C(c2ccc(OC)cc2)c2ccc(OC)cc2)cc1`, the Potency result is “inactive”.

With `CN(C)C(=O)Nc1ccc(Cl)c(Cl)c1`, the Potency entry is “inactive”.

For the molecule `Cc1cc(C)nc(NS(=O)(=O)c2ccc(N)cc2)n1`, the Potency entry is “inactive”. As for `O=C1NS(=O)(=O)c2ccccc21`, the Potency result was “inactive”. Turning to `CC(C)c1c(C(=O)Nc2ccccc2)c(-c2ccccc2)c(-c2ccc(F)cc2)n1CC[C@@H](O)C[C@@H](O)CC(=O)O`, the Potency entry is “inactive”.

Regarding `OC[C@H]1O[C@H](O[C@]2(CCl)O[C@H](CCl)[C@@H](O)[C@@H]2O)[C@H](O)[C@@H](O)[C@H]1Cl`, the Potency result is “inactive”. For `Cc1ncc([N+](=O)[O-])n1CCO` the value was “inactive”; for `CC(=O)C(=O)O`, “inactive”; for `NC(=O)c1cccnc1`, “inactive”.

For `Nc1ccc([N+](=O)[O-])cc1O`, the Potency entry is “inactive”. On to `CC(C)NCC(O)c1ccc(O)c(O)c1` (stereo not given), for which the Potency result is “inactive”.

As for `O=c1[nH]cc(F)c(=O)[nH]1`, the Potency result was “inactive”.

Take `Cc1ncc([N+](=O)[O-])n1C`: the Potency result is “inactive”.

On to `CC12CCC(CC1)C(C)(C)O2`, for which the Potency entry was “inactive”. On to `Cc1c(C(=O)O)c(O)cc2c1C(=O)c1c(O)c([C@@H]3O[C@H](CO)[C@@H](O)[C@H](O)[C@H]3O)c(O)c(O)c1C2=O`, for which the Potency entry is “inactive”. For `CC(=O)CC(c1ccccc1)c1c(O)c2ccccc2oc1=O` (stereo not given) the value was “inactive”; for `CN(C)CCOC(C)(c1ccccc1)c1ccccn1` (stereo not given), “inactive”; for `O=C1OC2(c3ccccc31)c1cc(Br)c(O)c(Br)c1Oc1c2cc(Br)c(O)c1Br`, 11.2 µM [fluorescent] (active) and 17.8 µM [fluorescent] (active). The entry for `Cc1cccc(C)c1` is “inactive”. Consider `O=C(O)c1ccccc1`, for which the Potency entry was “inactive”. `Nc1c2c(nc3ccccc13)CCCC2`: the Potency result is “inactive”.

The record behind these values is PubChem BioAssay (Tox21).
